Test results published in PubChem BioAssay (Tox21).
“And” between values parts separate entries of the source, which are not always exact repeats. Equal entries are not always repeated. Results filed as inconclusive are left out. Entries that show only a call come without a potency. More than one record can exist for a structure, and the calls need not agree. The source made the active and inactive calls. Unless noted, the call rests on the fitted dose curve.

How the values were obtained:
[1] = qHTS assay to identify small molecule antagonists of the sonic hedgehog signaling (Shh) pathway (AID 1259369); further: nearly all actives have a fitted effect of over 45% in size; further: potency means the concentration at half of the fitted maximal effect
In short: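 Read-out is luminescence from a firefly luciferase gene controlled by the Gli1 response element, in 3T3Gli1-Luc cells pre-incubated 4hr then exposed to compounds and conditioned medium for 24hr.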

[2] = qHTS assay to identify small molecule agonists of the androgen receptor (AR) signaling pathway in the presence of an antagonist - cell viability counter screen (AID 1259379; active means well fitted curve in the direction sought with a large enough effect in the repeat runs; an effect the other way counts as inactive or inconclusive; further: nearly all actives have a fitted effect of over 25% in size; further: potency means the concentration at half of the fitted maximal effect)
In short: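 Each compound was tested at 15 concentrations on MDA-kb2 cells in the presence of 3.0uM nilutamide. Viability was measured by CellTiter-Fluor fluorescence after a 16 hr incubation at 37C in a CO2-free atmosphere.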

[3] = qHTS assay to identify small molecule agonists of the estrogen receptor beta (ER-beta) signaling pathway - cell viability counter screen (AID 1259380; active means well fitted curve in the direction sought with a large enough effect in the repeat runs; an effect the other way counts as inactive or inconclusive; further: nearly all actives have a fitted effect of over 30% in size; further: potency means the concentration at half of the fitted maximal effect)
In short: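 Compounds dissolved in DMSO were pin-transferred onto ER-beta-UAS-bla HEK293T cells that had settled 6 hr, and exposure ran 16 hr at 37C. Following the reporter read, CellTiter-Glo luminescence after 30 min at room temperature indicated cytotoxicity.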

[4] = target: Estrogen receptor beta (Homo sapiens) (UniProt Q92731); assay: qHTS assay to identify small molecule antagonists of the estrogen receptor beta (ER-beta) signaling pathway (AID 1259378; active means well fitted inhibition curve with a large enough effect in the signal ratio in the repeat runs, not every such curve was filed as active; the % refers to the signal ratio; further: potency means the concentration at half of the fitted maximal effect)
In short: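 Antagonist mode: compounds added to beta-lactamase reporter HEK293T ER-beta-UAS cells stimulated with E2 (1nM final), 16 hr at 37C. LiveBLAzer B/G FRET substrate, 2 hours room temperature, fluorescence read-out.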

[5] = qHTS assay to identify small molecule antagonists of the estrogen receptor beta (ER-beta) signaling pathway - cell viability counter screen (AID 1259382; active means well fitted curve in the direction sought with a large enough effect in the repeat runs; an effect the other way counts as inactive or inconclusive; further: nearly all actives have a fitted effect of over 55% in size; further: potency means the concentration at half of the fitted maximal effect)
In short: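 CellTiter-Glo ATP luminescence measured after the LiveBLAzer read in the same wells; ER-beta-UAS-bla HEK293T cells, 16 hr compound treatment with 1nM 17-beta-estradiol agonist at 37C, 5% CO2.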

[6] = target: Estrogen receptor (Homo sapiens) (UniProt P03372); assay: qHTS assay to identify small molecule agonists of the estrogen receptor alpha (ER-alpha) signaling pathway in the presence of an antagonist (AID 1259383); further: top concentration of the series differs between compounds; nearly all actives have a fitted effect of over 15% in size
In short: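 Luminescent ERE-luciferase reporter, VM7Luc4E2 cells (endogenous ER-alpha); 10.0nM ICI-182,780 final; 15-point compound titration; 22hr at 37C; ONE-Glo, 30min RT.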

[7] = qHTS assay to identify small molecule agonists or antagonists of the thyroid stimulating hormone receptor (TSHR) signaling pathway - wild type cell line counter screen (AID 1259384)
In short: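 Counter screen in untransfected Hek293: compounds (15-point titration, triplicate) plus phosphodiesterase inhibitor Ro20-1724 added after 18 h plating; 30 min RT. Intracellular cAMP via competitive d2/cryptate immunoassay, 1 h incubation.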

[8] = target: Thyrotropin receptor (Homo sapiens) (UniProt P16473); assay: qHTS assay to identify small molecule antagonists of the thyroid stimulating hormone receptor (TSHR) signaling pathway (AID 1259385); further: nearly all actives have a fitted effect of over 20% in size; further: potency means the concentration at half of the fitted maximal effect
In short: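 Antagonist mode: compound-treated TSHR-expressing HEK293 cells were stimulated with 1.5 ng/mL TSH (final) in presence of Ro20-1724 for 30 min at RT. HTRF cAMP detection after 1 h; each compound tested at 15 concentrations, triplicate.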

[9] = target: Estrogen receptor beta (Homo sapiens) (UniProt Q92731); assay: qHTS assay to identify small molecule agonists of the estrogen receptor beta (ER-beta) signaling pathway (AID 1259377; active means well fitted activation curve with a large enough effect in the signal ratio in the repeat runs, not every such curve was filed as active; the % refers to the signal ratio; further: potency means the concentration at half of the fitted maximal effect)
In short: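 Reporter cells (HEK293T, ER-beta-UAS-bla) receive compounds or DMSO after a 6 hr pre-incubation. They then incubate 16 hr at 37C/5% CO2, and fluorescence from LiveBLAzer B/G substrate is measured after 2 hours at room temperature.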

[10] = target: Androgen receptor (Homo sapiens) (UniProt P10275); assay: qHTS assay to identify small molecule agonists of the androgen receptor (AR) signaling pathway in the presence of an antagonist (AID 1259381); further: nearly all actives have a fitted effect of over 15% in size
In short: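 Plated MDA-kb2 cells (3,000/well) were pre-incubated 5hr, given nilutamide (3.0uM final) or buffer, then dosed with compounds in DMSO at 15 concentrations. Luciferase activity was quantified by luminescence after 16hr at 37C.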

Estrogen receptor (Homo sapiens), sequence (P03372 whole entry, looked up): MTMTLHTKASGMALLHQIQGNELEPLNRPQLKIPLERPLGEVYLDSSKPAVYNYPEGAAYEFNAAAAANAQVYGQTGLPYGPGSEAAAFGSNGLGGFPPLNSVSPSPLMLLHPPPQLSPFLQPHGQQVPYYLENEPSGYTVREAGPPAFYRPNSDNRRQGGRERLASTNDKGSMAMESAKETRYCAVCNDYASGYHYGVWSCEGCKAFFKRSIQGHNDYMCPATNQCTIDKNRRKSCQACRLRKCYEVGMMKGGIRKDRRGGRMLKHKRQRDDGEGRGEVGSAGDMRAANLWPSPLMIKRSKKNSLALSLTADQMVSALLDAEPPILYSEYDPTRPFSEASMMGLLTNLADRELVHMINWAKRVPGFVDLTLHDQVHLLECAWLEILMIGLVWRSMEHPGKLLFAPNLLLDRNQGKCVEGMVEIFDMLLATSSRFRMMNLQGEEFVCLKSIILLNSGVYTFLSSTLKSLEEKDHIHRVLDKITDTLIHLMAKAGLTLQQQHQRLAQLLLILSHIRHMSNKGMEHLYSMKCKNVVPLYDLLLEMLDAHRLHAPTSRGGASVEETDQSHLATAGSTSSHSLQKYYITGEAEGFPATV
Estrogen receptor beta (Homo sapiens), sequence (Q92731 whole entry, looked up): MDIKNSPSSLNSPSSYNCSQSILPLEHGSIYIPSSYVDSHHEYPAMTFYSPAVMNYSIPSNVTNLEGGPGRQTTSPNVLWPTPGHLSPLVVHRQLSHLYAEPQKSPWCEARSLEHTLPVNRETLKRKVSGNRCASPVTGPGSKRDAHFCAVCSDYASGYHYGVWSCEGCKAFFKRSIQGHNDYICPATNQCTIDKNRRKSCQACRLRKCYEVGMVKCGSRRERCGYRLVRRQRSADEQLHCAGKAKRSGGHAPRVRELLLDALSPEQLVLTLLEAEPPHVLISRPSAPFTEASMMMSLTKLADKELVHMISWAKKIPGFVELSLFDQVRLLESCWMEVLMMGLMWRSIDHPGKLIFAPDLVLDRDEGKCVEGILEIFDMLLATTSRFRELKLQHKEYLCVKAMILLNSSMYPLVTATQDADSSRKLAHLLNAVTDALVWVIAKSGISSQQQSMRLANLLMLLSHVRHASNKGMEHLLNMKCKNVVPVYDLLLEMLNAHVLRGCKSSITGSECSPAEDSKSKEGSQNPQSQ
Androgen receptor (Homo sapiens), sequence (P10275 whole entry, looked up): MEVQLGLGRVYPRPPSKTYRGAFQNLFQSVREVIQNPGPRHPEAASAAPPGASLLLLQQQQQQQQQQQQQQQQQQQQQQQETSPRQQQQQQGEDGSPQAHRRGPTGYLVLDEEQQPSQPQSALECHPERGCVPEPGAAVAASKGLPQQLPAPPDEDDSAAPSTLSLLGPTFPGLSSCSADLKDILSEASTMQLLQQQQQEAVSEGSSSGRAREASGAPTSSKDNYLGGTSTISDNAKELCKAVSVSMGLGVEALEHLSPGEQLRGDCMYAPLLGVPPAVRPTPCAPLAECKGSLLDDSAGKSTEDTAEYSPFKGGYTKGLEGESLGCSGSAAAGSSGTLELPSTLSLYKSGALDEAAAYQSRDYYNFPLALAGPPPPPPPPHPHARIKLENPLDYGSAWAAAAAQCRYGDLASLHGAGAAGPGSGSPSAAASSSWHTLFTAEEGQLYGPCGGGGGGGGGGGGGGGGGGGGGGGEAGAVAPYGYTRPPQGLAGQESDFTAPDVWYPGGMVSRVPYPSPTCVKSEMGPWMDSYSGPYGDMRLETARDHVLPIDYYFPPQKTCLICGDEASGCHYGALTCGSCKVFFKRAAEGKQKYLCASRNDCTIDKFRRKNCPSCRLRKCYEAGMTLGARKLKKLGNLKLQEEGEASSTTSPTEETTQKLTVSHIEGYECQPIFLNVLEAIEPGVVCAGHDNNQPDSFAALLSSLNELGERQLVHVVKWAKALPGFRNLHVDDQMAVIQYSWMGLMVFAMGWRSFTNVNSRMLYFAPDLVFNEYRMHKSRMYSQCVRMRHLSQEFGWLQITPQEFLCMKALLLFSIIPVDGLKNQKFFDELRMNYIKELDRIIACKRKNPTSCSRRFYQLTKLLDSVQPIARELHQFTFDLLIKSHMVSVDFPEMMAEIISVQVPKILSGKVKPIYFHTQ
Thyrotropin receptor (Homo sapiens), sequence (P16473 whole entry, looked up): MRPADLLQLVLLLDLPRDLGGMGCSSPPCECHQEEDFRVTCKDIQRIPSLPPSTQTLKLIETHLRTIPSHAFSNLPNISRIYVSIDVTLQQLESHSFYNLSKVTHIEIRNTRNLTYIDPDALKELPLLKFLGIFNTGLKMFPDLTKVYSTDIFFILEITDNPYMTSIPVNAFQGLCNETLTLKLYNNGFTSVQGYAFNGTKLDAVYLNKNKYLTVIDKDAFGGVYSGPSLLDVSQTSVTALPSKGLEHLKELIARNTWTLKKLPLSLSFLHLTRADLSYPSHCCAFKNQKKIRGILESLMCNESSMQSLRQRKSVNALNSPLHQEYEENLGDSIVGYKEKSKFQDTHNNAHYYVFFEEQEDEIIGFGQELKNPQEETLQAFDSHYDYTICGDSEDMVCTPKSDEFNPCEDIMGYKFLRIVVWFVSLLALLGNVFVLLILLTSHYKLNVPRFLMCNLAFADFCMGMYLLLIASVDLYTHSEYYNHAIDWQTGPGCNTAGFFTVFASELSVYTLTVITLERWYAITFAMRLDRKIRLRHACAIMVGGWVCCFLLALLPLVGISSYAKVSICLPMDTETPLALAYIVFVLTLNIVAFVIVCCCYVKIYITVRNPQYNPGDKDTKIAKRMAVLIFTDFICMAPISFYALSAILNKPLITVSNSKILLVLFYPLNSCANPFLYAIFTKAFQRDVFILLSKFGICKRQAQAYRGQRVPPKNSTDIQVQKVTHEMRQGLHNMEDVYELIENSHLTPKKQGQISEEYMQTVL

SMILES	Potency [1]	Potency [2]	Potency [3]	Potency [4]	Potency [5]	Potency [6]	Potency [7]	Potency [8]	Potency [9]	Potency [10]
[Cl-].[Cl-].[Sn+2]	inactive	inactive	inactive	–	–	–	–	–	–	–
COc1nc(C)nc(NC(=O)NS(=O)(=O)c2ccccc2Cl)n1	inactive	inactive	inactive	inactive	inactive	inactive	inactive	inactive	–	–
CSC(=O)c1c(C(F)F)nc(C(F)(F)F)c(C(=O)SC)c1CC(C)C	inactive	inactive	–	–	inactive	–	–	inactive	inactive	–
CCN(CC)Cc1nccn1-c1ccc([N+](=O)[O-])cc1C(=O)c1ccccc1Cl	inactive	inactive	inactive	–	–	–	inactive	inactive	inactive	–
Brc1ccc(Oc2ccc(Br)cc2Br)c(Br)c1	inactive	inactive	–	–	inactive	inactive	inactive	61.2 µM (active)	inactive	–
CC(=O)[O][Pb]([c]1ccccc1)([c]1ccccc1)[c]1ccccc1	0.386 µM (active)	7.7 µM (active)	4.86 µM (active)	0.969 µM (active)	–	inactive	inactive	24.3 µM (active)	–	inactive
CC(=O)[O-].CC(=O)[O-].O.O.[Zn+2]	inactive	inactive	inactive	–	–	–	–	–	–	–
Nc1ccc(N=Nc2ccccc2)cc1	21.7 µM (active)	–	–	21.7 µM (active)	inactive	inactive	inactive	–	–	–
Cc1ccc2cc3c(ccc4ccccc43)c3c2c1CC3	inactive	inactive	inactive	inactive	inactive	–	inactive	inactive	–	–
[Cl][Hg][c]1ccccc1	0.0243 µM (active)	12.2 µM (active)	3.44 µM (active)	–	3.06 µM (active)	inactive	–	–	–	inactive
Cc1ccc(C)c2ccccc12	inactive	inactive	inactive	inactive	inactive	–	–	–	–	inactive
CN	inactive	inactive	inactive	inactive	inactive	–	–	inactive	–	–
CNN	inactive	inactive	inactive	–	–	–	–	–	–	–
Cc1c([N+](=O)[O-])cc2c(c1[N+](=O)[O-])C(C)(C)CC2(C)C	inactive	inactive	inactive	–	inactive	inactive	–	inactive	inactive	–
Oc1ccc2[nH]cc(CCCCN3CC=C(c4ccccc4)CC3)c2c1	3.35 µM (active)	–	29.8 µM (active)	inactive	–	–	inactive	inactive	–	–
COc1ccc2[nH]cc(CCN(C(C)C)C(C)C)c2c1	inactive	inactive	–	inactive	–	–	inactive	inactive	–	–
CC(C)[C@@H](Nc1ccc(C(F)(F)F)cc1Cl)C(=O)OC(C#N)c1cccc(Oc2ccccc2)c1 (stereo not given in full)	inactive	inactive	inactive	–	–	inactive	–	–	inactive	–

SMILES	Potency [1]	Potency [2]	Potency [3]	Potency [4]	Potency [5]	Potency [6]	Potency [7]	Potency [8]	Potency [9]	Potency [10]
CCOP(=S)(NC(C)C)Oc1ccccc1C(=O)OC(C)C (stereo not given)	inactive	–	3.86 µM (active)	–	–	–	inactive	–	inactive	–
CN(C)C(=S)SSC(=S)N(C)C	47.9 nM (active) and 306 nM (active) and 531 nM (active)	60.3 µM (active) and 68.6 µM (active) and inactive	135 nM (active) and 1.72 µM (active) and 119 nM (active)	–	479 nM (active) and 273 nM (active) and 237 nM (active)	inactive	–	–	–	inactive
Oc1cccc(Cl)c1Cl	inactive	inactive	–	inactive	–	inactive	inactive	inactive	–	–
CC[C@]1(O)CC[C@H]2[C@@H]3CCC4=CCCC[C@@H]4[C@H]3CC[C@@]21C	13.3 µM (active)	inactive	–	–	inactive	–	inactive	inactive	0.0067 µM (active)	–
CCC(C)c1cccc(C(C)CC)c1O (stereo not given)	inactive	inactive	inactive	–	inactive	inactive	–	inactive	inactive	–
Cc1cccc(Cc2cnc[nH]2)c1C	inactive	inactive	inactive	–	inactive	–	inactive	inactive	inactive	–
CC(C)=CCN1CC[C@@]2(C)c3cc(O)ccc3C[C@@H]1[C@@H]2C	inactive	–	inactive	–	inactive	–	inactive	inactive	inactive	–
N#Cc1c2ccccc2cc2ccccc12	inactive	–	inactive	–	–	inactive	inactive	inactive	21.6 µM (active)	inactive
O=[N+]([O-])C(Br)Br	inactive	–	inactive	–	inactive	–	inactive	–	inactive	inactive
CCC(OC(C)=O)C(CC(C)NC)(c1ccccc1)c1ccccc1 (stereo not given)	30.9 µM (active)	49 µM (active)	49 µM (active)	–	54.9 µM (active)	inactive	inactive	–	–	inactive
O=C1C(Cl)=C(Cl)C(=O)C(Cl)=C1Cl	4.84 µM (active) and 12.2 µM (active)	60.9 µM (active) and inactive	60.9 µM (active) and 54.5 µM (active)	–	60.9 µM (active)	inactive	–	–	–	inactive
CC(Cc1ccccc1)N(C)Cc1ccco1 (stereo not given)	inactive	inactive	inactive	–	inactive	–	inactive	inactive	–	inactive
S=C=Nc1ccccc1	inactive	inactive	–	inactive	inactive	inactive	–	–	–	inactive
N#Cc1sc2c(=O)c3ccccc3c(=O)c=2sc1C#N	3.86 µM (active)	17.2 µM (active)	21.7 µM (active)	–	17.2 µM (active)	inactive	inactive	–	–	inactive
Cc1cc(C2CC2)nc(Nc2ccccc2)n1	inactive	inactive	–	inactive	inactive	inactive	inactive	inactive	–	–
ClCBr	inactive	inactive	–	inactive	inactive	inactive	inactive	inactive	–	–
CC(=O)[O-].CC(=O)[O-].O.O.O.[Pb+2]	inactive	inactive	inactive	–	–	–	–	–	–	–
